# Measured values from ChEMBL document CHEMBL4513216, “Probing the Open Global Health Chemical Diversity Library for Multistage-Active Starting Points for Next-Generation Antimalarials” (ACS Infect Dis, 2020).
# The campaign covered roughly 69,000 compounds. About 8,600 (12%) showed an effect of 50% or more. The entries come from a sample that favours strong results as a whole.
# Test system: Plasmodium berghei
# Experiment: Screen against P. berghei liver stage (PbLuc), transformed with Luciferase, at 10uM
# Type: functional, HepG2
# Details: tested at 10 uM
row,Compound,INHIBITION
1,COc1cc(C(C)=O)ccc1OC12CCCN(CC1)C2 (configuration not stated),47.7%
2,c1cnc(N2CCC3(CCCN(CC4CC4)C3)CC2)nc1,61.1%
3,COc1ccc(C2CCCN2c2ccnc(C)c2Cl)c(OC)c1 (configuration not stated),82.2%
4,CCc1ccc(C(N)c2cccc(S(C)(=O)=O)c2)cc1 (configuration not stated),48.1%
5,Cc1ncc(-c2ccnc(N3CCC[C@@H]3CO)n2)c(-c2cccnc2)n1,20.4%
6,Cc1cc(CN2CCC3(CC2)COC(COCC2CC2)C3)no1 (configuration not stated),22.2%
7,Cc1nn(C)c2nc(N3CCNC(=O)C3C(C)C)sc12 (configuration not stated),-47.5%
8,c1ccc(CN2CCc3ncnc(N4CCCC4)c3CC2)nc1,46.7%
9,CC(C)(C)c1n[nH]cc1CN1CCc2nc3ccsc3c(=O)n2CC1,50.6%
10,CCC(c1ccccc1)S(=O)(=O)CCO (configuration not stated),61.8%
11,CS(=O)(=O)NC[C@H]1OC[C@@H]2CCN(CCc3ccccc3)C[C@@H]21,43.4%
12,CC(=O)N1CC2(CCN(c3ccc4ccccc4n3)CC2)CC1C(=O)O (configuration not stated),44%
13,CNC(=O)CCCNCc1c(C)nn(C)c1N(C)C,14.7%
14,CC(C)c1nnc2n1CC(CNCc1nc3ccccc3s1)CC2 (configuration not stated),43.3%
15,CN1[C@@H]2CC[C@H]1CN(c1nc(-c3ccncc3)nc3c1cnn3C)CC2,71.3%
16,Cc1cc(NCCCOC(C)C)c2nncn2n1,13.4%
17,CC(C)c1nn(C)c(N(C)C)c1CNCc1ccc2c(c1)OCCO2,19.6%
18,CN(C)c1ncc(NS(=O)(=O)c2ccc(OC(F)(F)F)cc2)cn1,51.6%
19,COC(=O)c1ccoc1COC(=O)CCc1ccc(OC)c(OC)c1,-1.58%
20,Cc1noc(C)c1CN(C)C(=O)c1ccc(C(F)(F)F)nc1,-9.37%
21,Cc1cc(CN2CCc3nc(C)n(C)c(=O)c3CC2)[nH]n1,45.6%
22,CN1[C@H](CO)C[C@H](CNCc2ccc(CO)o2)[C@@H]1c1ccccc1F,28.7%
23,CCc1cnc(C)nc1NC1CC(=O)N(CC2CCCCC2)C1 (configuration not stated),-20.8%
24,COc1cc(CN[C@@H]2COC[C@H]2Cc2cc(C)no2)cc(OC)c1,40%
25,CC(O)CN1CCN(C(=O)c2cnn(-c3ccccc3Cl)c2)CC1 (configuration not stated),32%
26,CCNC(=O)N1CCc2ccc(NC(=O)NCC3CC3)cc21,10.7%

row,Compound,INHIBITION
1,COc1ccc(CN2CCC(C(N)=O)CC2)cc1SC(F)(F)F,52.2%
2,CO[C@@H]1CCN(Cc2ccccn2)[C@@H]2CN(Cc3ccco3)C[C@@H]21,20.9%
3,CCc1c(C)nn(CCN2CC3(CCOC3)CCC2=O)c1C (configuration not stated),44.3%
4,CCOC(C)C(=O)N(C)C1CCN(c2ccc(OC)cc2)CC1 (configuration not stated),33.4%
5,O=S(=O)(Nc1c(F)cccc1N1CCCC1)c1cncc(F)c1,27.6%
6,Cc1ccc(NC2CCN(C(=O)CCCn3ccnc3C)CC2)nn1,8.64%
7,Cc1ccc(CNC(=O)CN2CCCCC2Cn2cncn2)s1 (configuration not stated),-1.14%
8,CC(C)C(=O)NCc1ccnc(Oc2ccc(F)cc2)c1,32.5%
9,CCCS(=O)(=O)NCc1cccnc1Oc1ccc(C)nc1,1.93%
10,CN(C)CC1CCCCN1C(=O)c1ccc(N2CCOCC2)cc1 (configuration not stated),23.4%
11,CCO[C@@H]1CCN(C(=O)c2cscn2)[C@@H]1Cc1cnn(C)c1,37.5%
12,O=C(Cc1ccccn1)N1CCN2C[C@H](OCCN3CCCC3)C[C@H]2C1,68.4%
13,Cn1ccc(C(=O)N2CCCC2c2cc(CO)[nH]n2)n1 (configuration not stated),14.385%
14,Cc1cc(N2CCN(CC(=O)N(C)C)CC2)nc(-c2ccncc2)n1,4.74%
15,CSCCCN1C[C@@H]2CC[C@H]1CN(Cc1[nH]cnc1C)C2,45.8%
16,COCCN1C[C@@H]2CN(Cc3ccc(C)s3)CCC[C@]2(C(=O)O)C1,24.9%
17,CC(C)n1nc(CN2CCCC2=O)c2c1CN(C(=O)c1ccno1)C2,27.5%
18,CNc1snc(C)c1C(=O)N1CCCC(n2ccnc2C)C1 (configuration not stated),37.9%
19,Cc1n[nH]cc1CNC(=O)CCCc1cccs1,54.5%
20,Cc1nc2c(c(NC3CC3)n1)CCN(C(=O)C1(C#N)CC1)CC2,68.4%
21,Cc1nn(C)c(N(C)C)c1CNCc1cccnc1N1CCOCC1,-69.3%
22,CCn1nc(C(C)C)cc1C(=O)NCC1CCCN(c2ccccn2)C1 (configuration not stated),45%
23,Cc1cc(-c2cnn(CCNC(=O)c3cnn(C)c3)c2C2CC2)on1,10%
24,OCc1cc2ccccc2nc1N1CCCCC1,53.1%
25,COC(=O)C(NC(=O)C1CCCC1)c1cc(F)ccc1F (configuration not stated),29.4%
26,CS(=O)(=O)N1CCC(c2nnc3ccc(C(=O)N4CCCC4)cn23)C1 (configuration not stated),40.4%

row,Compound,INHIBITION
1,Cc1cccc(CN2C[C@@H]3CN(C(=O)c4cnoc4C)C[C@@H]3C2=O)n1,1.34%
2,CC(C)(C)C(O)CN1CCN(C(=O)c2cccc3[nH]ncc23)CC1 (configuration not stated),69.8%
3,CN(C(=O)COc1ccc(-c2noc(C3CCCO3)n2)cc1)C1CC1 (configuration not stated),-27.3%
4,CN(C)C(=O)N1CCC(C(=O)N2CCOC(CC3CCCCC3)C2)CC1 (configuration not stated),22.2%
5,CCOCCN1CCN(Cc2csc(-c3cnn(C)c3)n2)CC1,-22.1%
6,CC(C)C1=NOC2(CCN(Cc3c[nH]c4ccccc34)CC2)C1,75.6%
7,Cc1csc([C@H]2C[C@@H]3CCN(Cc4cc(C)on4)C[C@H]3O2)n1,64.7%
8,CCCc1noc(C2CCCCN2C(=O)CCc2cnn(C)c2)n1 (configuration not stated),1.56%
9,O=C(Cc1ccc(F)cc1)N1CCn2c(Cn3cncn3)cnc2C1,57.9%
10,Cc1ccc2c(c1)c(C)cc(=O)n2CC(=O)O,10.775%
11,COCCNc1cc(C(=O)N2CCOCC2)nc(C)n1,8.24%
12,O=C1N(Cc2cccnc2)CCC12CCCN(c1ncc(F)cn1)C2 (configuration not stated),-42%
13,CCn1cc(C(=O)N2CCCC(c3nccs3)C2)cn1 (configuration not stated),56%
14,CN(C)C(=O)c1nn(C)c2c1CN(Cc1cccs1)C2,-6.23%
15,CNC(=O)CN1CCC(c2cc(OC)cc(OC)c2)C1 (configuration not stated),45.1%
16,NCc1ccc(OC(F)F)cc1OC(F)F,74%
17,CC(C)CC(C#N)NC(=O)CCNC(=O)C(C)(C)C (configuration not stated),55.5%
18,NC(=O)NC(=O)CCSCc1cc(F)cc2cccnc12,-28.9%
19,Cc1cccc(CN2CCCC2c2cncc(Nc3nncs3)n2)c1 (configuration not stated),46.2%
20,Cn1cc(S(=O)(=O)N(Cc2ccc(F)cc2F)C2CC2)cc1C(N)=O,40.9%
21,CCOCC(O)CN1CCN(C(=O)c2cccc(OC)c2)CC1 (configuration not stated),-33.7%
22,NC(=O)N1CCC(NCc2cc(Br)ccc2Cl)CC1,34.7%
23,CC(Cc1ccco1)NC(=O)Nc1ccc(N2CCCC2)nc1 (configuration not stated),21.425%
24,COC(=O)c1cc(C(=O)N2CCC(OC)CC2)n(-c2ccccc2)n1,-12.33%
25,Cc1nn(Cc2ccccc2)c(C)c1CNC1CCc2ncnn2C1 (configuration not stated),-10.1%
26,CC(=O)NC[C@]1(O)CCN(C(=O)c2ccc(C)c(F)c2)C[C@H]1O,-7.79%

row,Compound,INHIBITION
1,Cc1csc(NC(=O)CN2CCC(c3ccnn3CCO)CC2)n1,66%
2,Cc1cc(C(=O)N(C)C)c2c(Br)cccc2n1,40.7%
3,Cc1[nH]c2c(C)ccc(C)c2c1CC(=O)NC1CCCNC1=O (configuration not stated),35.7%
4,Cn1nc(C(=O)N2CCOCC2)cc1C(=O)Nc1cc(Cl)cc(Cl)c1,45.9%
5,COc1cccc(OC)c1-c1c[nH]c(C)n1,1.56%
6,Cc1ncccc1-c1cc2cccnc2n1CCCNC(=O)C(C)(C)C,27.6%
7,C=C(C)CN1CCN(Cc2cnc(-c3ccccc3C)nc2)CC1,9.93%
8,c1ccc(-c2cnn3cc(CN4CCC5(CCO5)CC4)cnc23)cc1,87.4%
9,CN1CC2(CCN(Cc3ccoc3)CC2)COc2ccccc2S1(=O)=O,13.7%
10,Cc1cc2n(n1)CCN(c1nc(N(C)C)nc3c1CCNC3)C2,57.6%
11,O=C(NCc1ccnc(OCC(F)(F)F)c1)NCC1CCCO1 (configuration not stated),-20.3%
12,CN1CCN(Cc2cn3c(n2)CN(Cc2cccc(F)c2)CC3)CC1,27.6%
13,COCCN1CCCC2(CCN(c3cc(C)c(C#N)c(C)n3)C2)C1=O (configuration not stated),-8.25%
14,Cc1cnn(CCNCc2ccccc2OCc2ccccn2)c1,-15.5%
15,Cc1oc(C(C)C)cc1C(=O)N1C[C@@H]2CC[C@H]1CN(S(=O)(=O)N(C)C)C2,-19.5%
16,COc1ccc(Cl)cc1CC(=O)N1CCN(CCO)CC1,38.1%
17,O=C1CN(Cc2cn(CC3CCCN(C4CCSCC4)C3)nn2)CCN1 (configuration not stated),54.5%
18,CCn1ccnc1CN(C)c1cc(C2CCCNC2)nc(C)n1 (configuration not stated),4.41%
19,COc1c(CNC2CCN(c3ccccn3)CC2)c(C(C)C)nn1C,40.2%
20,NC(=O)C(Nc1ccc(Cl)cc1)c1ccc(F)cc1 (configuration not stated),4.81%
21,Cc1cccc(S(=O)(=O)N2CC[C@H]3[C@H]2CCN3c2ncccn2)c1,5.36%
22,Cc1noc(C)c1CN1CCC2(CC1)CC(Oc1cccnc1)C2,30.5%
23,CC(CNC(=O)CCn1cncn1)N1CCc2ccccc21 (configuration not stated),-7.7%
24,COc1ccc2c(c1)CCCN2C(=O)c1cccc(N(C)C)c1,87.9%
